PNC inhibitor – blocks assembly of the perinucleolar compartment. PC3M PTB-GFP, PNC prevalence imaging, 16 h; hits give low values. activity change (PNC), negative = inhibition, % at 10 µM. actives 3.1% (n = 140,000). AID 2417;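 active = readout at or below -70, meaning at least 70% loss of cells showing the perinucleolar compartment, a nuclear body marking cancer cells; inconclusive = readout between -30 and a set limit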
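PC3M cells stably expressing PTB-GFP, 750–1000 cells/well, treated 16 h at 37 °C with compound (23 nl of library stock), in duplicate. After paraformaldehyde fixation and Hoechst stain, imaged at 20x; PNC prevalence scored by image analysis.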
HPGD inh – blocks human HPGD enzyme activity; P15428; purified HPGD, NADH fluorescence kinetic, PGE2 substrate; Potency, µM, usual class: inhibitors; actives 4.3% (n = 150,000)
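20 nM HPGD preincubated 15 min at room temperature with compound in 50 mM Tris-HCl pH 8, 0.01% Tween 20. Started with 1 mM NAD+ and 30 uM prostaglandin E2; NADH fluorescence (360/450 nm) read 5 times over 30-s intervals, last minus first.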
ALDH1A1 block – ALDH1A1 (human) enzyme inhibition; AID 1030; Purified ALDH1A1, NADH fluorescence, propionaldehyde substrate; P00352; actives 7.3% (n = 220,000); Potency, µM (top dose mostly 75.3 µM), most hits filed as inhibitors
Target sequence (P00352 whole entry, looked up): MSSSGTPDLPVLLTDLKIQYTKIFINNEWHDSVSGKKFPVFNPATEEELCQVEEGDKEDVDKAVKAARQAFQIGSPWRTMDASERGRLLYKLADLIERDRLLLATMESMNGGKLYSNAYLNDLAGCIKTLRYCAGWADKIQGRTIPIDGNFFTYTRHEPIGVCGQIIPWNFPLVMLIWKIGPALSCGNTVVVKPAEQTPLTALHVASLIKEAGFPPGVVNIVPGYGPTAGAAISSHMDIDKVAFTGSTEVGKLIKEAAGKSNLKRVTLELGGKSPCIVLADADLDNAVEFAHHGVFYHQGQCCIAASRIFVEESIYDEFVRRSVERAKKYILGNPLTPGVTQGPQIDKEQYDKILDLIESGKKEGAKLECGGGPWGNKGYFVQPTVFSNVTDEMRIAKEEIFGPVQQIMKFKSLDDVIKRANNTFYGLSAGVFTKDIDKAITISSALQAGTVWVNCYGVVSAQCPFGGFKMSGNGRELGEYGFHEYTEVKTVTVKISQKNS
IMPase Li cell – membrane-permeable IMPase blocker, potentiated with lithium; Potency, µM (top dose mostly 59.4 µM), most hits filed as inhibitors; actives 0.35% (n = 210,000); CHO-M1 cells, IP1 TR-FRET (IP-One), carbachol + lithium; active = well fitted inhibition curve with a large enough effect; inconclusive = small, poorly fitted or top-dose-only effect; inactive = no such curve, though single readings can be large or run the other way;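 also: IP1 builds up when IMPase is blocked and the TR-FRET signal falls; nearly all actives have a fitted effect of over 50% in size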
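Concentration–response in CHO-M1 cells, lithium-potentiated; 30 min at 37C. IP1 detected by competitive TR-FRET after 10 min lysis at RT. Hill-fitted AC50.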
IMPase inh – cell-permeable inhibitors of inositol monophosphatase (IMPase). CHO-M1 cells, IP1 accumulation, HTRF TR-FRET ratio. inhibition (IP1 accumulation), % at 46.1 µM. 120,000 tested, under 10 active; active = well fitted curve in the direction sought with a large enough effect in the signal ratio, not every such curve was filed as active; inconclusive = small, poorly fitted or top-dose-only effect, or a change in a side signal; inactive = no such curve, though single readings can be large or run the other way; the % refers to the signal ratio;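 also: cells stimulated with carbachol in lithium chloride buffer; higher means more IMPase inhibition seen as more IP1 and lower FRET ratio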
Target sequence (P97697 whole entry, looked up): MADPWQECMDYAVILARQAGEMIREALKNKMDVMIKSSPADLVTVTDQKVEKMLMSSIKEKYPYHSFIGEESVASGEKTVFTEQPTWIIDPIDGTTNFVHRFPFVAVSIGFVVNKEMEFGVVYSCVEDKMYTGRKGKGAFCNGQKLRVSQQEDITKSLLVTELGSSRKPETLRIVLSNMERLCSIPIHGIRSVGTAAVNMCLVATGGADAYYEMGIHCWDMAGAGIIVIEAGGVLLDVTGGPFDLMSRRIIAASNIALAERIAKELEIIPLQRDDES
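Elevated IP1 in lysates lowers TR-FRET signal (665/620 ratio and 620 channel reported). Cells were CHO-M1, given carbachol (50 uM as added) plus 50mM LiCl, pH 7.4, 30 min, 37C; compounds titrated up to 46 uM; AC50 by Hill equation.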
Large screens that a line does not name were inactive. Only some compounds are listed: those with a hit (about 11% of all), similar ones and a draw of the others. Unless noted, calls follow the shape of the dose curve; as a rule, active = well fitted inhibition curve with a large enough effect (not every such curve was filed as active); inconclusive = small, poorly fitted or top-dose-only effect, or another doubt; inactive = no such curve, though single readings can be large or run the other way.

Cn1nnc2cc(C(=O)N3CCSCC3)ccc21	HPGD inh 1.58µM
CC(C)=CCc1c2c(c3occ(-c4ccc(O)cc4)c(=O)c3c1O)C=CC(C)(C)O2	ALDH1A1 block 25µM (no result: PNC inhibitor, IMPase inh)
CC[C@H]1C(c2cccc(Cl)c2)=NN(c2ccccc2)[C@@H]1CO	HPGD inh inconclusive, ALDH1A1 block inconclusive, IMPase Li cell 22µM (no result: PNC inhibitor, IMPase inh)
S=c1[nH]nc(-c2ccccn2)n1/N=C/c1cccs1	none (no result: IMPase inh)
CCC(C)(C)n1nnnc1CN(Cc1ccc(Cl)cc1)Cc1ccco1	PNC inhibitor inconclusive, ALDH1A1 block 10µM
COc1ccc(OC)c(C2C(C(=O)c3sc(C)nc3C)=C(O)C(=O)N2CCN2CCOCC2)c1 (configuration not stated)	none (no result: HPGD inh, IMPase Li cell)
CCCN1CCN(c2ncnc3c2nnn3Cc2ccccc2)CC1	HPGD inh 25µM, ALDH1A1 block 10µM
Cc1nc2cnc(N(C)C)nc2n(CCC#N)c1=O	ALDH1A1 block inconclusive (no result: PNC inhibitor, HPGD inh, IMPase inh)
CCOc1ccc(NC(=S)N(Cc2ccc(N(C)C)cc2)Cc2ccco2)cc1	ALDH1A1 block 8.9µM
CCCn1c(-c2ccc(F)cc2)nc2c(NCCCN3CCOCC3)nc(C)nc21	HPGD inh inconclusive, ALDH1A1 block inconclusive (no result: PNC inhibitor, IMPase inh)
NC(=S)n1[nH]c(-c2ccc([N+](=O)[O-])cc2)c(N=Nc2cccc([N+](=O)[O-])c2)c1=O	ALDH1A1 block 25µM (no result: PNC inhibitor, HPGD inh, IMPase inh)
Cc1nc2cncnc2n(C2CC2)c1=O	ALDH1A1 block inconclusive (no result: PNC inhibitor, HPGD inh, IMPase inh)
c1nnc(NC2=NCCC2)s1	PNC inhibitor -111
CC1(C)C[C@](C)(C(=O)c2ccccc2)C=C1c1ccccc1	none (no result: PNC inhibitor, IMPase inh)
O=c1[nH]c(=O)n(Cc2ccccc2)c2nc(-c3ccco3)cc(C(F)(F)F)c12	HPGD inh inconclusive, ALDH1A1 block inconclusive
O=[N+]([O-])c1ccc(CS(=O)Cc2ccccc2)cc1 (configuration not stated)	none (no result: PNC inhibitor, IMPase inh)
CCCCCCN1C=C/C(=C\C=C(C#N)C#N)c2ccccc21	PNC inhibitor inconclusive
Cc1cc2c(nc1C)CCCCN2C[C@H](C)O/N=C\[C@@H](C)[C@H](OCc1ccccc1)C(C)C	none (no result: PNC inhibitor, HPGD inh, IMPase Li cell, IMPase inh)
COc1ccc(C2C(C(=O)c3ccco3)=C(O)C(=O)N2c2nnc(C)s2)cc1 (configuration not stated)	IMPase Li cell 11µM (no result: PNC inhibitor, HPGD inh, IMPase inh)
Cc1nc(-c2cccc(NS(=O)(=O)c3ccccc3)c2)cs1	HPGD inh 14.1µM, ALDH1A1 block 14.1µM
O=C(O)c1ccccc1CSc1ccccn1	none (no result: PNC inhibitor, HPGD inh, IMPase inh)
CCN1C(=O)c2cccc3c(NC(=O)c4ccc(S(=O)(=O)N(C)C)cc4)ccc1c23	ALDH1A1 block 2.8µM
O=C(c1cnn2c(C(F)(F)F)cc(-c3ccccc3)nc12)N1CCCCC1c1cccnc1 (configuration not stated)	ALDH1A1 block inconclusive (no result: PNC inhibitor, HPGD inh, IMPase inh)
Cc1ccc(/C=N/NC(=O)c2ccccc2OCc2cccc(Br)c2)o1	none (no result: PNC inhibitor, HPGD inh, IMPase inh)
O=C1CCCC=C1[C@H](CCc1ccccc1)OC(=O)c1ccc(Br)cc1	none (no result: PNC inhibitor, HPGD inh, IMPase Li cell, IMPase inh)
O=C(/C=C/Nc1ccccc1F)c1ccc(Br)cc1	PNC inhibitor -115 (no result: IMPase inh)
O=C(N/C(=C/c1ccco1)C(=O)N1CCCC1)c1cccs1	PNC inhibitor -106
Nc1c(C(=O)C2CC2)sc2nc(-c3ccccc3)cc(C(F)(F)F)c12	HPGD inh 28µM, ALDH1A1 block inconclusive, IMPase Li cell 13µM
O=C(COC(=O)CN1C(=O)C2CCCCC2C1=O)NC1CCS(=O)(=O)C1 (configuration not stated)	none (no result: IMPase inh)
Cc1nc(-c2ccc(C(F)(F)F)cc2)sc1C(=O)NN	ALDH1A1 block 1.1µM (no result: PNC inhibitor, HPGD inh, IMPase Li cell, IMPase inh)
Cc1cc(C(=O)N2CCCC(CNS(=O)(=O)c3cccs3)C2)nn1C (configuration not stated)	ALDH1A1 block 18µM (no result: PNC inhibitor, HPGD inh, IMPase inh)
CCn1c(-c2cc(-c3cc(C)ccc3C)nc3ccccc23)n[nH]c1=S	ALDH1A1 block inconclusive (no result: IMPase inh)
CS(=O)(=O)N1CCC(C(=O)N2CCN(Cc3ccccc3)CC2)CC1	ALDH1A1 block inconclusive (no result: PNC inhibitor, HPGD inh, IMPase inh)
COc1ccc(-c2coc3cc(OC)cc(O)c3c2=O)cc1	none
S=c1nn[nH]n1C12CC3CC(CC(C3)C1)C2	HPGD inh inconclusive, ALDH1A1 block 2.8µM
Cc1ccc(-c2n[nH]c(=S)n2/N=C/c2ccncc2)cc1	none (no result: PNC inhibitor, HPGD inh, IMPase inh)
CCN1CCN(C(=O)CSc2cc(=O)n(CC)c3ccccc23)CC1	HPGD inh inconclusive
O=c1cc(CO)oc(C(Nc2ccccn2)c2ccccc2Cl)c1O (configuration not stated)	ALDH1A1 block 5µM (no result: PNC inhibitor, HPGD inh, IMPase inh)
O=[N+]([O-])c1cccc(NC(=S)NCCc2ccccc2)c1	HPGD inh 7.94µM
Clc1ccc(-c2csc(Nc3ccccc3)[n+]2Cc2ccco2)c(Cl)c1	ALDH1A1 block 18µM (no result: PNC inhibitor, HPGD inh, IMPase inh)
COc1ccc(OC)c(C2C(C(C)=O)=C(O)C(=O)N2Cc2cccnc2)c1 (configuration not stated)	ALDH1A1 block 28µM
COc1ccc(Br)c(OC)c1C(=O)NC(=O)Nc1nc(C)cc(C)n1	none (no result: PNC inhibitor, HPGD inh, IMPase Li cell, IMPase inh)
CC(=O)c1sc(NC(=O)COc2ccc(C)c(C)c2)nc1C	PNC inhibitor inconclusive, ALDH1A1 block inconclusive (no result: IMPase inh)
CC(C)(c1ccccc1)c1ccc(OCCn2cnc3ccccc3c2=O)cc1	none
CC(C)(C)NC(=O)C(c1ccncc1)N(C(=O)c1csnn1)C1CC1 (configuration not stated)	PNC inhibitor inconclusive, ALDH1A1 block 10µM
O=S(=O)(Nc1nccs1)c1cnc(Cl)c(Br)c1	ALDH1A1 block inconclusive (no result: IMPase inh)
O=C(COC(=O)c1cc([N+](=O)[O-])ccc1NCCO)NCc1cccs1	ALDH1A1 block inconclusive (no result: PNC inhibitor, HPGD inh, IMPase inh)
C1CCN2C[C@@H]3C[C@@H](CN4CCCC[C@H]34)[C@H]2C1	none (no result: PNC inhibitor)
CCCCNC(=S)N(C)N=C1CCC(c2ccccc2)CC1 (configuration not stated)	ALDH1A1 block 0.63µM (no result: PNC inhibitor, HPGD inh, IMPase inh)
COc1cc([N+](=O)[O-])ccc1NC(=S)NCc1ccccn1	ALDH1A1 block 18µM
Oc1ccc(/C=N/Nc2ccccc2)cc1	ALDH1A1 block 20µM (no result: PNC inhibitor, HPGD inh, IMPase inh)
O=C(NC(=S)Nc1ccc2c(c1)OCCO2)c1ccccc1	ALDH1A1 block 22µM
CCc1cccc(NC(=O)Cn2c(=O)n(CC3CCC(C(=O)NCCc4ccccc4)CC3)c(=O)c3ccccc32)c1 (configuration not stated)	none (no result: PNC inhibitor, HPGD inh, ALDH1A1 block, IMPase Li cell)
Cc1cccc(-c2noc(-c3ccc(Cl)cc3[N+](=O)[O-])n2)c1	HPGD inh 14µM (no result: IMPase inh)
O=c1c(-c2cc(O)c(O)c(O)c2)coc2cc(O)c(O)c(O)c12	HPGD inh 7.1µM, ALDH1A1 block 25µM (no result: PNC inhibitor, IMPase inh)

Assay outcomes: PubChem BioAssay, National Center for Advancing Translational Sciences (NCATS)
